# B2AR ag – agonists of human beta-2 adrenergic receptor inducing internalization | P07550 | response, % (no concentration beside the values) | Am2.2-beta2AR cells, FAP receptor internalization, flow cytometry | 340,000 compounds, 0.43% hits;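 active = response above a set limit, near 3 SD of response in nonfluorescent compounds, cut at about 42% in these data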
# GRK2 aptamer HTS – human GRK2 inhibition via aptamer displacement; P25098; bead flow cytometry, FAM-aptamer displacement from GRK2; inhibition of aptamer binding, % at 10 µM; 330,000 compounds, 0.59% hits;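 active = inhibition of aptamer binding above 40%, roughly 3 SD of noise, on plates passing a quality check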;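 note: median bead fluorescence of bound FAM aptamer so fluorescent compounds give negative values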
# Target sequence (P25098 whole entry, looked up): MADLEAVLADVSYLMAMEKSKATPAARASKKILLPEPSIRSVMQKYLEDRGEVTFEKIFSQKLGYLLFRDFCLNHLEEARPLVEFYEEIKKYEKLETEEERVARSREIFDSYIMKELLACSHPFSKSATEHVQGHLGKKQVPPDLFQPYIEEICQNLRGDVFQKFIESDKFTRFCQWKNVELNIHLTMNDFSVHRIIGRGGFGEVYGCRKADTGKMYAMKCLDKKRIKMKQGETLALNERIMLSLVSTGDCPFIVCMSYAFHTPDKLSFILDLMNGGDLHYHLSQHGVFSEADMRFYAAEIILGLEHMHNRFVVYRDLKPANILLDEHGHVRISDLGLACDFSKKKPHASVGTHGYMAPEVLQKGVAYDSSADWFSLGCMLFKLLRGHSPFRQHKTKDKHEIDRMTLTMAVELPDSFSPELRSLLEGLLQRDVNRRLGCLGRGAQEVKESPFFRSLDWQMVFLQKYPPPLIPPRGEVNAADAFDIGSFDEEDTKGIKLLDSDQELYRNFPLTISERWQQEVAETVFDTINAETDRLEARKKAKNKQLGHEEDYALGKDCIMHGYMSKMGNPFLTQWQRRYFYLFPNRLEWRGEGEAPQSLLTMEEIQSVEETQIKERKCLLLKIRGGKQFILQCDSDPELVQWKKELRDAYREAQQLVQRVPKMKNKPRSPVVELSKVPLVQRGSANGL
# VLA-4 inh – inhibition in a human VLA-4 binding assay. VLA-4 expressing cells, ligand binding flow cytometry. 330,000 compounds, 0.2% hits. inhibition, % (about 7 µM as worked out from the volumes in the protocol). P13612. AID 2557; in the data active = inhibition above about 50%
# A1 inh – inhibitors of the anti-apoptotic protein A1, read as caspase activation; MEF A1-2A-BIM cells, Caspase-Glo 3/7 luminescence, 3 h; percent of clofoctol response, vehicle zero; caspase activation, % (test concentration not listed); 330,000 compounds, 0.066% hits; AID 2462;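 active = over half of replicate activation scores above 10%, or exactly half above 10 with the replicate mean above 10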
# NTR1 agonist – NTR1 (human) agonism; P30989; NTR1-U2OS beta-arrestin-GFP spot imaging, agonist mode; activation, % at 20 µM; 330,000 compounds, 0.17% hits; AID 493036;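 active = activation at or above 40% of the spot to cytoplasm intensity ratio, with at least 20 cells analyzed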;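 note: 0% = DMSO without peptide and 100% = 100 nM NTR1 peptide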
# Numbers without * were called inactive; ? = inconclusive; nt = no result given. In the library only some 1.3% were active in any assay of this set; here they are far more common.
SMILES,B2AR ag,GRK2 aptamer HTS,VLA-4 inh,A1 inh,NTR1 agonist
O=C(Nc1cccc(N2C(=O)C=CC2=O)c1)c1cccs1,53*,10,35,1,2
O=C(O)CCC(=O)NNc1ncnc2ccccc12,-11,2,50*,?,-1
Cc1nn(CC(=O)Nc2ccccc2)c(=O)c2ccccc12,1,3,9,0,2
COc1ccc2[nH]c3c(c2c1)CCN1C(=O)C(CC(=O)NCc2cccc(C(F)(F)F)c2)C[C@H](C(=O)N2CCCCC2)[C@@]31CCc1ccccc1 (stereo partly specified),3,1,nt,nt,1
Cn1nnc2cc(C(=O)N3CCN(c4ccccn4)CC3)ccc21,1,0,8,0,0
CN(Cc1ccc(C(C)(C)C)cc1)C(=O)c1ccc2c(c1)OCO2,13,nt,nt,nt,1
CC1COCC(C)N1C1=C(Cl)C(=O)c2ccccc2C1=O (stereo unspecified),81*,nt,nt,nt,nt
CC1CN(C=O)CC(C)N1CCN1C(C)CN(C=O)CC1C (stereo unspecified),-2,nt,nt,nt,nt
Cc1ccc(C(C(=O)NCc2ccc(F)cc2)N(C(=O)c2csnn2)C2CC2)o1 (stereo unspecified),1,1,44,2,-2
Cc1ccc(C(=O)Nc2nnc(CC(=O)N/N=C/c3ccc(O)c(O)c3)s2)cc1,12,62*,5,0,0
Cc1ccc(C(C[N+](=O)[O-])n2nc(C)cc2C)cc1 (stereo unspecified),18,0,12,1,51*
Cc1cc(C)c2nc(Cl)c(CN(Cc3ccco3)C(=O)Nc3ccccc3C)cc2c1,42*,0,14,1,2
O=C(CC(=O)Nc1cc(Cl)ccc1Cl)Nc1cc(Cl)ccc1Cl,2,0,-5,-1,11
Cn1c(=O)[nH]c(=O)c2c1nc([N+](=O)[O-])n2Cc1ccccc1,67*,0,36,0,11
CCCCC1CCC(C(=O)N(CC(C)C)c2c(N)n(Cc3ccccc3)c(=O)[nH]c2=O)CC1 (stereo unspecified),nt,0,6,29*,1
CC(=O)OCC(=O)[C@@]1(O)CC[C@H]2[C@@H]3CCC4=CC(=O)CC[C@]4(C)[C@H]3[C@@H](O)C[C@@]21C,4,0,25,0,0
C=CCN1C(=O)c2ccc(C(=O)NCCc3ccc(F)cc3)cc2C1=O,21,0,14,0,3
N#CC(C#N)=C1C=CC=CN1/C(=C\c1ccco1)C(=O)c1ccc(Cl)cc1,58*,0,17,2,nt
Cc1ccc(NC(=O)Nc2ccc(F)c(Cl)c2)cc1,-2,0,4,-2,2
COc1cccc(C(=O)/C=C/c2ccc(N3CCCCC3)c([N+](=O)[O-])c2)c1,2,3,33,1,10
Cc1cccc(C)c1NC(=O)CNC(=O)CCNC(=O)c1ccco1,-1,3,-8,-1,0
CCN1C(=O)/C(=C/c2ccc(C)s2)NC1=S,-2,2,-6,0,1
Cc1ccc(-c2nc(=O)[nH]c3ccccc23)cc1,15,0,10,0,0
CCCc1nc(SCC(=O)Nc2nnc(CC)s2)c2c(=O)n(C)c(=O)n(C)c2n1,-6,0,6,0,2
CN(CCO)c1cc(Sc2nc3ccccc3s2)c2nonc2c1[N+](=O)[O-],99*,2,-19,2,-3
SMILES,B2AR ag,GRK2 aptamer HTS,VLA-4 inh,A1 inh,NTR1 agonist
CN(C)CCCN(C(=O)c1cc2cc([N+](=O)[O-])ccc2s1)c1nc2cc3c(cc2s1)OCCO3,35,24,0,8.4*,26
CC(=O)Nc1cccc(NC(=O)CSc2nc(=O)n(CCN3CCOCC3)c3c2CCCC3)c1,3,0,8,1,-1
OCC1OC(n2cnc3c(NC4CCCC4)ncnc32)C(O)C1O (stereo unspecified),-7,4,0,0,5
CSCCC(NC(=O)c1ccco1)C(=O)NC1CCC(C)CC1 (stereo unspecified),-8,2,3,0,0
CCOC(=O)c1cccc(NC(=O)CCS(=O)(=O)c2cccc3nsnc23)c1,-2,3,3,-1,-1
N#Cc1cc(Sc2ccccn2)c(Sc2ccccn2)cc1C#N,58*,2,12,-1,-1
COc1ccc([N+](=O)[O-])c(S(=O)(=O)c2ccccc2)n1,51*,0,17,2,27
CSCCC(NC(=O)c1ccccc1Cl)C(=O)Nc1ccc(C)c(S(=O)(=O)N2CCOCC2)c1 (stereo unspecified),12,0,-3,0,-1
COc1ccccc1OCCNC(=O)C(CCSC)NS(=O)(=O)c1ccccc1F (stereo unspecified),3,0,0,0,-2
O=C1CC(=O)N(Cc2ccco2)C(=O)N1,10,89*,-9,1,21
CC[C@H](C)[C@@H](C(=O)NCCCCCCCCCCC(=O)N1CCN(C(=O)OC(C)(C)C)CC1)n1cc(CCCCN=C(NC(=O)OC(C)(C)C)NC(=O)OC(C)(C)C)nn1,nt,0,0,-1,63*
COc1cc(/C=C2\CCCc3c2nc2ccccc2c3C(=O)O)cc(Br)c1O,15,0,0,0,2
CN(C)c1nc(C=C(C#N)C#N)c(Cl)n1-c1ccc(F)cc1,52*,nt,nt,nt,nt
CC(=O)/C(=C/c1ccccc1)C(=O)Nc1ccccc1C,43*,0,30,2,2
Cc1nc(SCc2nc3c(C)cccc3[nH]2)c2oc3ccccc3c2n1,-6,4,5,0,2
CCN(CC(=O)Nc1c(F)cccc1F)C(=O)/C=C/c1ccc(C)cc1,0,5,44,12*,-1
O=C(O)C(Cc1c[nH]c2ccccc12)NS(=O)(=O)c1ccc(Cl)c(C(F)(F)F)c1 (stereo unspecified),-4,1,-14,0,3
Cc1ccccc1NC(=O)Cn1nnc(-c2ccc(N3CCOCC3)cc2)n1,2,2,2,1,-3
O=[N+]([O-])c1cc(S(=O)(=O)N2CCCCCC2)ccc1F,50*,10,45,0,nt
O=C(CC1CC2CCC1C2)N1CCN(S(=O)(=O)c2ccccc2C(F)(F)F)CC1 (stereo unspecified),-5,0,16,8.6*,3
COc1ccc(C(=O)c2no[n+]([O-])c2C(=O)c2ccc(OC)cc2)cc1,44*,0,16,0,29
Cc1cccc(C)c1OCC(=O)N/N=C/c1ccncc1,11,42*,-11,0,0
CCC(=O)OCCNc1cc(Sc2nccn2C)c2nonc2c1[N+](=O)[O-],83*,3,23,-1,nt
C#CCOCCOCCOCCNc1nc(N2CCN(C(=O)CCCCCCCCCCNC(=O)[C@@H](CCC(=O)O)n3cc(CCCCCN)nn3)CC2)nc(N2CCN(C(=O)CCCCCCCCCCNC(=O)[C@H]([C@@H](C)CC)n3cc(CCCCCN)nn3)CC2)n1,52*,3,8,0,-1
Cc1ccc(-c2nnc(COc3cccc(-n4cnnn4)c3)o2)cc1,-12,4,-4,0,0
O=C(/C=C/c1ccco1)N1CCN(S(=O)(=O)c2ccccc2)CC1,-13,78*,-6,2,-1
Cc1ccc(/C([O-])=C(/C(=S)NCc2ccc3c(c2)OCO3)[n+]2ccc(N(C)C)cc2)c(C)c1,4,1,0,-1,0

# Assay outcomes (PubChem)
